Assay results: PubChem BioAssay AID1159580 (chemical genetic matrix, 2015)
Values joined by “and” are separate entries in the source; they are usually repeats but may differ in a detail not shown here. Identical values can stand only once. Out of some 5,500 compounds screened, about 2,000 (36%) were called active. Roughly 18% stayed inconclusive and do not appear here. Rule as the data show it: active = normalized growth mostly below about 0.91 (no sharp cut-off); inconclusive = no clear call, values can overlap the other calls; inactive = mostly above about 0.92. The list shows a part of the results.

Test: chemical genetic growth profiling, strain panel (AID 1159580);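 also: tested at 20 µM; growth read once vehicle control cultures reached saturation at 30 °C; 1 = growth at the plate median or of vehicle wells; lower values mean less growth of the strain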
Settings: S. cerevisiae deletion strains, growth OD

Measured: normalized growth

CC(=O)O[C@H]1CC[C@@]2(C)C(C[C@@H](OC(C)=O)[C@@]3(C)C4=CC(=O)O[C@@H](c5ccoc5)[C@]4(C)CCC23)C1(C)C (stereo partly drawn)
inactive: locus YAL021C, strain ccr4, active compounds read low 1 | locus YAL026C, strain drs2, active compounds read low 1.01 | locus YAL030W, strain snc1, active compounds read low 0.999 | locus YBL061C, strain skt5, active compounds read low 0.997 | locus YBR009C, strain hhf1, active compounds read low 1.02 | locus YBR021W, strain FUR4, active compounds read low 0.981 | locus YBR023C, strain chs3, active compounds read low 0.996 | locus YBR171W, strain sec66, active compounds read low 1 | locus YBR229C, strain ROT2, active compounds read low 1.01 | locus YBR231C, strain swc5, active compounds read low 1.01 | locus YBR279W, strain paf1, active compounds read low 1 | locus YCL011C, strain gbp2, active compounds read low 1.01 | locus YCL016C, strain dcc1, active compounds read low 1.01 | locus YCL029C, strain bik1, active compounds read low 0.989 | locus YCL061C, strain MRC1, active compounds read low 0.994 | locus YCL069W, strain vba3, active compounds read low 1.02 | locus YCR088W, strain abp1, active compounds read low 1 | locus YDL005C, strain med2, active compounds read low 1 | locus YDL035C, strain GPR1, active compounds read low 1.02 | locus YDL040C, strain nat1, active compounds read low 1 | locus YDL074C, strain BRE1, active compounds read low 1 | locus YDL101C, strain DUN1, active compounds read low 0.999 | locus YDL134C, strain PPH21, active compounds read low 1 | locus YDL185W, strain tfp1, active compounds read low 1 | locus YDL192W, strain arf1, active compounds read low 0.988 | locus YDR001C, strain nth1, active compounds read low 1 | locus YDR069C, strain doa4, active compounds read low 1.02 | locus YDR101C, strain arx1, active compounds read low 1.01 | locus YDR137W, strain rgp1, active compounds read low 0.96 | locus YDR150W, strain NUM1, active compounds read low 1.01 | locus YDR159W, strain sac3, active compounds read low 1 | locus YDR162C, strain NBP2, active compounds read low 0.992 | locus YDR195W, strain ref2 1.02 | locus YDR297W, strain sur2, active compounds read low 1.02 | locus YDR318W, strain mcm21, active compounds read low 0.998 | locus YDR334W, strain swr1, active compounds read low 1.01 | locus YDR335W, strain msn5, active compounds read low 0.997 | locus YDR388W, active compounds read low 1 | locus YDR392W, strain spt3, active compounds read low 0.974 | locus YDR502C, strain sam2, active compounds read low 0.992 | locus YEL003W, strain gim4, active compounds read low 1 | locus YEL037C, strain rad23, active compounds read low 1 | locus YEL061C, strain CIN8 (second series), active compounds read low 1.01 | locus YEL061C, strain CIN8, active compounds read low 1.01 | locus YER015W, strain faa2, active compounds read low 0.991 | locus YER016W, strain bim1, active compounds read low 0.997 | locus YER110C, active compounds read low 0.992 | locus YER111C, strain swi4, active compounds read low 1.01 | locus YER155C, strain BEM2 (second series), active compounds read low 0.992 | locus YER155C, strain BEM2, active compounds read low 1.01 | locus YER167W, strain BCK2, active compounds read low 1.01 | locus YFR010W, strain ubp6, active compounds read low 1 | locus YGL078C, strain dbp3, active compounds read low 0.992 | locus YGL086W, strain mad1, active compounds read low 1.01 | locus YGL167C, strain pmr1, active compounds read low 1.01 | locus YGL173C, strain kem1, active compounds read low 1.01 | locus YGL227W, strain vid30, active compounds read low 0.997 | locus YGL240W, strain doc1, active compounds read low 1.02 | locus YGL248W, strain PDE1, active compounds read low 1 | locus YGL253W, strain hxk2, active compounds read low 1 | locus YGR078C, strain PAC10, active compounds read low 0.988 | locus YGR135W, strain pre9, active compounds read low 0.975 | locus YGR229C, strain SMI1, active compounds read low 1 | locus YGR252W, strain gcn5, active compounds read low 0.929 | locus YHR013C, strain ard1, active compounds read low 0.978 | locus YHR027C, strain rpn1, active compounds read low 1.01 | locus YHR030C, strain SLT2, active compounds read low 0.955 | locus YHR079C, strain IRE1 (second series), active compounds read low 0.993 | locus YHR079C, strain IRE1, active compounds read low 0.98 | locus YHR094C, strain hxt1, active compounds read low 0.998 | locus YHR129C, strain ARP1, active compounds read low 1.01 | locus YHR142W, strain chs7, active compounds read low 1 | locus YHR200W, strain rpn10, active compounds read low 0.994 | locus YIL066C, strain RNR3, active compounds read low 1.02 | locus YIL073C, strain SPO22, active compounds read low 1.02 | locus YIL125W, strain kgd1, active compounds read low 1.01 | locus YIR030C, strain dcg1, active compounds read low 0.991 | locus YJL092W, strain hpr5, active compounds read low 0.996 | locus YJL095W, strain BCK1 (second series), active compounds read low 0.99 | locus YJL095W, strain BCK1, active compounds read low 0.985 and 0.949 | locus YJL115W, strain asf1, active compounds read low 0.993 | locus YJL129C, strain trk1, active compounds read low 0.99 | locus YJL134W, strain LCB3, active compounds read low 1.01 | locus YJL154C, strain vps35, active compounds read low 0.994 | locus YJL164C, strain tpk1, active compounds read low 1.01 | locus YJL166W, strain qcr8, active compounds read low 1.02 | locus YJL168C, strain set2, active compounds read low 0.986 | locus YJL187C, strain SWE1 (second series), active compounds read low 0.997 | locus YJL187C, strain SWE1, active compounds read low 1.01 | locus YJR066W, strain TOR1, active compounds read low 0.9 | locus YJR075W, strain HOC1, active compounds read low 1.01 | locus YKL068W, active compounds read low 0.984 | locus YKL085W, strain MDH1 (second series), active compounds read low 1.02 | locus YKL085W, strain MDH1, active compounds read low 1.02 | locus YKL160W, strain elf1, active compounds read low 1 | locus YKL190W, strain CNB1, active compounds read low 1 | locus YKR001C, strain vps1, active compounds read low 0.983 | locus YKR026C, strain gcn3, active compounds read low 1.01 | locus YKR091W, strain srl3, active compounds read low 1 | locus YLL001W, strain dnm1, active compounds read low 1.01 | locus YLL026W, active compounds read low 0.995 | locus YLL041C, strain sdh2, active compounds read low 0.987 | locus YLR027C, strain aat2, active compounds read low 1 | locus YLR039C, strain RIC1, active compounds read low 0.985 | locus YLR058C, strain SHM2, active compounds read low 1.01 | locus YLR102C, strain apc9, active compounds read low 0.997 | locus YLR113W, strain HOG1, active compounds read low 0.966 | locus YLR221C, strain rsa3, active compounds read low 1.02 | locus YLR258W, strain gsy2, active compounds read low 0.995 | locus YLR262C, strain YPT6 (second series), active compounds read low 0.979 | locus YLR262C, strain YPT6, active compounds read low 1.02 | locus YLR268W, strain sec22, active compounds read low 1.01 | locus YLR320W, strain mms22, active compounds read low 0.999 | locus YLR342W, strain FKS1, active compounds read low 1 | locus YLR357W, strain rsc2, active compounds read low 1.01 | locus YLR370C, strain arc18, active compounds read low 1.02 | locus YLR371W, strain rom2, active compounds read low 1 | locus YLR384C, strain iki3, active compounds read low 0.987 | locus YLR418C, strain cdc73, active compounds read low 0.954 | locus YML016C, strain PPZ1, active compounds read low 1.01 | locus YML032C, strain rad52, active compounds read low 0.985 | locus YML120C, strain ndi1, active compounds read low 1.02 | locus YML124C, strain tub3, active compounds read low 0.987 | locus YMR058W, strain fet3, active compounds read low 1 | locus YMR078C, strain ctf18, active compounds read low 0.981 | locus YMR125W, strain sto1, active compounds read low 0.99 | locus YMR129W, active compounds read low 1 | locus YMR205C, strain PFK2, active compounds read low 1.01 | locus YMR223W, strain ubp8, active compounds read low 0.983 | locus YMR231W, strain pep5, active compounds read low 0.991 | locus YMR263W, strain SAP30, active compounds read low 1.01 | locus YMR307W, strain GAS1, active compounds read low 1.03 | locus YNL067W, strain RPL9B, active compounds read low 0.997 | locus YNL071W, strain lat1, active compounds read low 1.01 | locus YNL153C, strain GIM3, active compounds read low 0.999 | locus YNL183C, strain NPR1, active compounds read low 0.935 | locus YNL209W, strain ssb2, active compounds read low 1.02 | locus YNL233W, strain BNI4, active compounds read low 1.02 | locus YNL248C, strain rpa49, active compounds read low 1.01 | locus YNL250W, strain rad50, active compounds read low 0.995 | locus YNL271C, strain bni1, active compounds read low 1 | locus YNL298W, strain CLA4, active compounds read low 1.01 | locus YNL307C, strain MCK1, active compounds read low 0.995 | locus YNL322C, strain KRE1 (second series), active compounds read low 0.987 | locus YNL322C, strain KRE1, active compounds read low 1.01 | locus YNR049C, strain mso1, active compounds read low 1.01 | locus YNR052C, strain pop2, active compounds read low 0.987 | locus YOL006C, strain TOP1, active compounds read low 0.965 | locus YOL012C, strain htz1 1.15 | locus YOL147C, strain pex11, active compounds read low 1 | locus YOR001W, strain rrp6, active compounds read low 1.01 | locus YOR061W, strain CKA2, active compounds read low 1.01 | locus YOR069W, strain VPS5, active compounds read low 1 | locus YOR070C, strain gyp1, active compounds read low 1.01 | locus YOR080W, strain dia2, active compounds read low 1 | locus YOR083W, strain WHI5, active compounds read low 1 | locus YOR106W, strain vam3, active compounds read low 1.03 | locus YOR136W, strain idh2, active compounds read low 0.992 | locus YOR144C, strain elg1, active compounds read low 0.995 | locus YOR184W, strain ser1, active compounds read low 1.01 | locus YOR231W, strain MKK1, active compounds read low 0.957 | locus YOR265W, strain rbl2, active compounds read low 1.02 | locus YOR270C, strain vph1, active compounds read low 0.886 | locus YOR290C, strain snf2, active compounds read low 0.998 | locus YOR316C, strain cot1, active compounds read low 0.997 | locus YPL051W, strain arl3, active compounds read low 0.997 | locus YPL055C, strain LGE1, active compounds read low 1.03 | locus YPL078C, strain atp4, active compounds read low 1.01 | locus YPL106C, strain sse1, active compounds read low 1.02 | locus YPL240C, strain hsp82, active compounds read low 0.998 | locus YPL241C, strain CIN2, active compounds read low 1 | locus YPL256C, strain CLN2, active compounds read low 0.96 | locus YPR119W, strain clb2, active compounds read low 0.992 | locus YPR141C, strain kar3, active compounds read low 0.99 | locus YPR163C, strain tif3, active compounds read low 0.989 | locus YPR167C, strain met16, active compounds read low 0.985 | strain wtn01, active compounds read low 0.993
active: locus YKL009W, strain mrt4, active compounds read low 1.21 [resistant]
